# Source: PubChem
# The entries come from a sample that favours hits as a whole.
# S aureus helic = blocks Staphylococcus aureus DNA helicase | inhibition, % (no concentration beside the values) | purified S. aureus helicase, fluorescence unwinding assay | actives 0.05% (n = 120,000); in the data active = inhibition above about 25%, passing the limit was not always enough;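 note: 0% = mean of negative control wells and 100% = mean of positive control wells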
# Sa growth 42C = blocks Staphylococcus aureus growth; AID 720641; relative growth, % (concentration not given with the values); actives 0.53% (n = 170,000); S. aureus RN4220 growth, OD600, 20 h, 42 °C; active compounds read low;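 active = relative growth at most 50% at the other temperature and 20+ points below 30 °C, or under 10% at both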
# An asterisk follows results filed as active; i = inactive; nt = no result shown; ! = a repeat was not active.
SMILES,S aureus helic,Sa growth 42C
CCOc1cccc(OCC)c2c(C)nc(C)c1-2,7.0,105.1
CCC1CN2CCc3cc(OC)c(OC)cc3[C@@H]2C[C@@H]1C[C@H]1NCCc2cc(OC)c(OC)cc21 (stereo not given in full),23.0,129.7
CSCCC(C(=O)O)n1c(O)c(/C=C2\C=Nc3ccccc32)sc1=S (stereo not given),-52.0,nt
Cc1ccc(-c2c(CN3CCN(c4cccc(C)c4C)CC3)csc2C)cc1,nt,104.7
CS(=O)(=O)c1ncc(Cl)c(C(=O)N2CCN(c3cccc(Cl)c3)CC2)n1,nt,64.5
O=C(CSc1nc(-c2cccc(Cl)c2)nc2cc(=O)[nH]n12)Nc1ccccc1,nt,88.6
NC[C@H]1O[C@H](OC2[C@@H](N)C[C@@H](N)[C@H](O[C@H]3O[C@H](CO)[C@@H](O)[C@H](N)[C@H]3O)[C@H]2O)[C@H](O)[C@@H](O)[C@@H]1O (stereo not given in full),nt,99.4
CN1/C(=C/C=C/c2oc3ccccc3[n+]2C)Oc2ccccc21,-98.0,-1.0*
C=C(C)C1Cc2cc(/C=C/C(=O)O)c(O)cc2O1 (stereo not given),9.0,0.5*
Cc1cc(C(=O)Nc2ccc(Cl)cc2)c2c(C)nn(-c3ccccc3)c2n1,nt,105.5
Cc1onc(-c2c(F)cccc2Cl)c1C(=O)NC1CCSC1=O (stereo not given),5.0,nt
C=CCn1c(SCc2cc(=O)[nH]c(C34CC5CC(CC(C5)C3)C4)n2)n[nH]c1=O,24.0,98.5
Cc1nn2c(-c3ccccc3)cc(-c3ccccc3)nc2c1-c1ccc(Cl)cc1,nt,110.1
C=C1c2c(Cl)ccc(O)c2C(O)=C2C(=O)[C@]3(O)C(O)=C(C(N)=O)C(=O)[C@@H](N(C)C)[C@@H]3[C@@H](O)[C@H]12,nt,-0.9*
Cc1ccc(C)n1-c1nnc(N2CCC(C(=O)Nc3ccccc3Br)CC2)s1,nt,83.9
CC(C)N(Cc1ccccc1)C(=O)c1cccs1,nt,87.2
CCn1nc(C(=O)O)c(=O)c2cc3c(cc21)OCO3,nt,0.5*
N=C1S/C(=C/c2ccccc2)C(=O)N1c1nonc1N,12.0,90.8
COc1cc(C)c(S(=O)(=O)n2ccnc2)cc1C(C)C,-6.0,2.4*
Nc1cc(C(F)(F)F)c[nH]c1=O,14.0,96.8
Cn1c(SCC(=O)Nc2ccccc2)nnc1-c1csc(Cc2ccsc2)n1,nt,98.1
NC(=O)N/N=C/c1ccc([N+](=O)[O-])o1,nt,2.5*
Cc1nc2nc[nH]n2c(=O)c1NS(=O)(=O)c1ccc(Br)cc1,nt,89.6
Cc1c(S(=O)(=O)NCc2ccc3c(c2)OCO3)c(=O)n(C)c(=O)n1C,-4.0,82.3
C=CCn1c(COc2ccccc2)nc2ccccc21,16.0,nt
SMILES,S aureus helic,Sa growth 42C
Cc1cccc(C(=O)Nc2cc3c(cc2C)n(C)c(=O)n3C)c1,nt,79.6
O=C(NC(=O)c1ccccc1O)c1cccs1,nt,130.6
CN(Cc1ccccc1)C1CCNCC1,6.0,95.7
N#CCOc1nc(OCC#N)nc(OCC#N)n1,-9.0,27.6*
CCOC(=O)N1CCN(CCC(=O)c2ccc(Br)cc2)CC1,7.0,-1.7*
O=C(CSCC(=O)c1ccccc1)c1ccccc1,nt,100.5
CCOc1ccc(OCC)c(NC(=O)C(NS(=O)(=O)c2cccs2)C(C)C)c1 (stereo not given),7.0,94.0
COc1ccccc1NC(=O)C1CCCN(c2ncnc3onc(-c4ccc(F)cc4)c23)C1 (stereo not given),nt,107.4
NC(N)=N/N=C/c1cn(-c2ccccc2)nc1-c1ccccc1,-19.0,-1.6*
CC1(C)CC(=O)C2=C(C1)c1c(ccc3ccccc13)NC2c1ccncc1 (stereo not given),9.0,88.3
CC(=O)N1CCN(c2ccc(Oc3ccnc4cc(Cl)ccc34)cc2)CC1,5.0,93.5
Cc1ccc2nc(C)n3c4ccccc4c(NC=O)c3c2c1,9.0,86.4
CCn1c(SCCN2CCOCC2)nnc1C1CCCCC1,3.0,97.0
COc1cc(/C=N/N=C(N)N)ccc1OC(=O)c1ccc(C)cc1,12.0,-0.7*
CC1=NN(c2nc3ccccc3s2)C(=O)C1CCC(C)C (stereo not given),-3.0,1.9*
O=S(=O)(Nc1ccc2oc3c(c2c1)CCCC3)c1ccc(F)cc1,0.0,38.8*
O=c1c(-c2ccn(-c3ccccc3)n2)c(O)c2ccccc2n1-c1ccccc1,-3.0,98.9
N#CC(C#N)=NNc1ccc2c(c1)OCCO2,21.0,-0.1*
Cc1nc(C(N)=O)c(N)n1CCO,-12.0,83.9
CC(C)(C)NS(=O)(=O)c1ccc(NC(=O)Nc2ccc(Cl)cc2)cc1,13.0,111.5
N=C1S/C(=C\c2ccc(F)cc2)C(=O)N1c1nccs1,18.0,5.1*
Cc1ccc(N(c2ccc(C)cc2)c2cccnc2)cc1,7.0,5.5*
CCCCS(=O)(=O)c1oc(-c2ccc(F)cc2)nc1S(=O)(=O)c1ccc(C)cc1,nt,4.8*
O=c1[nH]c(=O)n(C2C[C@H](O)[C@@H](CO)O2)cc1C(F)(F)F (stereo not given in full),nt,96.2
CC(C)c1ccc(NC(=O)CSc2ncn[nH]2)cc1,-7.0,94.2
SMILES,S aureus helic,Sa growth 42C
COc1cccc(OC)c1Cn1nnc2c(=O)[nH]c(C3CCN(C(=O)c4ccccc4)CC3)nc21,nt,10.8
CCCC(=O)Oc1c[nH]c2ccccc12,nt,3.9*
CN[C@@H]1[C@@H](O[C@H]2O[C@H](CO)[C@@H](N)[C@H](O)[C@H]2O)O[C@H]2C[C@@H](N)[C@H](O[C@H]3[C@H](O)[C@@H](O)[C@H](N)C[C@@H]3N)O[C@@H]2[C@@H]1O,nt,99.0
Cc1cc(O)ccc1Sc1ccc(O)cc1C,-10.0,30.2*
O=C1/C(=C/c2cccnc2)SC(=S)N1C1CCCC1,8.0,7.2*
O=C(O)CCCNc1nc(F)cc(F)n1,8.0,99.2
CC1CC(C)CN(C(=O)COC(=O)c2cccc(S(=O)(=O)N(C)C)c2)C1 (stereo not given),9.0,103.1
O=c1[nH]sc2ccccc12,22.0,-1.8*
CN(C)CCOc1ccc(/C(=C(/CCCl)c2ccccc2)c2ccccc2)cc1,nt,7.1*!
COc1ccc(/C=C(\NC(=O)c2ccccc2)C(=O)N2CCOCC2)cc1,6.0,96.4
CC(C)(C)c1csc(NC(=O)CSC2=NCCS2)n1,-3.0,87.5
C=CCN1C(=O)S/C(=C/c2ccc(OC)c(OCC)c2)C1=O,3.0,107.6
c1ccc(-n2nnnc2Oc2cccc3cccnc23)cc1,6.0,-0.3*
O=C(Nc1ccc(SC(F)(F)F)cc1)n1ccc(C(F)(F)F)n1,nt,4.9*
COc1ccc(C2c3ccsc3CCN2C(=O)c2c(C)noc2C)cc1 (stereo not given),nt,87.0
CSc1ccc(-c2ccc(C(=O)O)c(Cl)n2)cc1,6.0,96.1
CC(=O)[C@]1(O)Cc2c(O)c3c(c(O)c2[C@@H](O[C@H]2C[C@H](N)[C@H](O)[C@H](C)O2)C1)C(=O)c1ccccc1C3=O,nt,0.4*
Cc1ccc(C)n1-c1ccsc1C(=O)O,35.0,46.1*
CCCCS(=O)c1sc2nc(C)cc(C)c2c1N (stereo not given),4.0,81.2
CCN(CC)c1nc(N)c2c(N)nc3c(c2c1C#N)C(=O)CN3Cc1ccccc1,-14.0,104.1
CS(=O)c1sc(C(=O)OCc2ccccc2)c2c1C(=O)CC(C)(C)C2 (stereo not given),nt,-0.7*
Cc1c(C(=O)NCc2ccccc2Br)oc2c1-c1[nH]ncc1CC2,nt,112.6
CCC(C)c1ccccc1NC(=O)c1ccc(Cl)nc1 (stereo not given),0.0,89.9
COc1ccc(Cn2nnc3c(=O)[nH]c(C4CCN(C(=O)c5ccc(C)cc5)CC4)nc32)cc1OC,nt,10.3
O=C(c1ccc[nH]c1=S)n1ccnc1,6.0,97.0
